Results as given in PubChem BioAssay (NCI).
This is part of a sample that, as a whole, favours compounds with a hit. Of some 83,000 tested, about 20% had one in any assay.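 The endpoint reported here, percent growth, reads 100 for growth as untreated, 0 for no net growth and -100 for all cells dead.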 Values without a mark were called inactive. Active and inactive are the calls of the source.

These compounds were tested on MOLT-4 leukemia (assay: NCI-60 one-dose screen, 48 h (100 = growth as untreated, 0 = no growth, -100 = all killed)). Conditions: 10 µM.
Method: Growth inhibition of the MOLT-4 human tumor cell line is measured as a screen for anti-cancer activity. Cells are grown in 96 well plates and exposed to the test compound for 48 hours. Compounds are tested at a single concentration, which is 10^-5 M for most compounds. The reported endpoint is percent growth (GI% or GIPRCNT), where numbers from 0 - 100% represent growth inhibition, and numbers from -100% - 0 represent cell death. For example, a value of 40 represents 60% growth inhibition. A value of 0 means no net growth occurred over the course of the experiment. A value of -40 indicates 40% of cells at the beginning of the experiment died by the end of the experiment. A value of -100 means all cells are dead at the end of the experiment.
NCI-60 Human Tumor Cell Lines Screen was performed using the standard one-dose NCI protocol, which is described in more detail at https://dtp.cancer.gov/discovery_development/nci-60/default.htm.
Compounds with GIPRCNT values below 10 were considered active. Activity score was based on GIPRCNT using the following formula: […]
Score is 0 for GIPRCNT values of 100 or above, 50 for GIPRCNT values of 0, and 100 for GIPRCNT values of -100.

**Q.** How did the growth turn out when `CC(=O)N(C)C1=Nc2ccc(Cl)cc2C(c2ccccc2)=[N+]([O-])C1` was run?
**A.** The growth was 101%.

**Q.** Which growth does the source give for `Cc1cc(CCl)c(C)cc1CCl` here?
**A.** The growth was 29.7%.

**Q.** With `CCOC(=O)/C=C(\C)Nc1ccc(N/C(C)=C/C(=O)OCC)c2c1Oc1ccccc1O2` as the compound, how does the growth read?
**A.** Its growth is 75.5%.

**Q.** Which growth does the source give for `COc1cc[c]([Hg][Cl])cc1` here?
**A.** The growth was -7.01% (active).

**Q.** For `CCC(C)/C=C(C)/C=C/C(=O)c1c(O)c(-c2ccc(O)cc2)c[nH]c1=O` (stereo not given), which growth is on record?
**A.** Its growth is 29.4%.

**Q.** With `CNC(=O)Oc1ccccc1` as the compound, how does the growth read?
**A.** Its growth is 106%.

**Q.** `C[C@]12CCC(=O)CC1CC[C@@H]1C2CC[C@@]2(C)C1CC[C@@H]2OC(=O)CC[Se][Se]CCC(=O)O[C@H]1CCC2[C@@H]3CCC4CC(=O)CC[C@]4(C)C3CC[C@@]21C` (stereo not given in full) was tested. Which growth did it give?
**A.** Its growth is 90.1%.

**Q.** Which growth does the source give for `c1ccc2nc(OCCN3CC3)ccc2c1` here?
**A.** The growth was 34%.

**Q.** Which growth does the source give for `O=[N+]([O-])c1ccc2cnn(CSP(=S)(c3ccccc3)c3ccccc3)c2c1` here?
**A.** The growth was 44%.

**Q.** Which growth does the source give for `O=C(CCCN1CCC2(CC1)C(=O)NCN2c1ccc(F)cc1)c1ccc(F)cc1` here?
**A.** The growth was 103%.

**Q.** For `O=C1NC2(CCNCC2)Nc2ccccc21`, which growth is on record?
**A.** The growth was 84.7%.

**Q.** Which growth does the source give for `CC(C)N=C(NC(C)C)N1CC1` here?
**A.** The growth was 105%.

**Q.** `CCCCNCCc1ccccn1` was tested. Which growth did it give?
**A.** The growth was 97.5%.

**Q.** Which growth does the source give for `CCOc1c(Cl)cc(CNC(C)C(O)c2ccccc2)cc1OC` (stereo not given) here?
**A.** The growth was 41.9%.

**Q.** Which growth does the source give for `N#C[Se]CCCNS(=O)(=O)C1CC2C=CC1C2` (stereo not given) here?
**A.** Its growth is 5.9% (active).

**Q.** How did the growth turn out when `CC(=O)N1N=C(c2ccccc2)CC1c1sc(N(CCCl)CCCl)nc1Cl` (stereo not given) was run?
**A.** Its growth is 86.7%.

**Q.** Which growth does the source give for `COC(=O)C[Se]C(=O)c1ccccc1OC(C)=O` here?
**A.** The growth was 86%.

**Q.** For `CC(=O)O[C@H]1C[C@H](O[C@H]2[C@@H](O)C[C@H](O[C@H]3[C@@H](O)C[C@H](O[C@H]4CC[C@@]5(C)C(CCC6C5C[C@@H](O)[C@]5(C)[C@@H](C7=CC(=O)OC7)CC[C@]65O)C4)O[C@@H]3C)O[C@@H]2C)O[C@H](C)[C@H]1O[C@@H]1O[C@H](CO)[C@@H](O)[C@H](O)[C@H]1O` (stereo not given in full), which growth is on record?
**A.** Its growth is -32.1% (active).

**Q.** `CC(C)(C)N(Cc1ccccc1)N=O` was tested. Which growth did it give?
**A.** Its growth is 104%.

**Q.** `NC(Cc1ccc(O)cc1)C(=O)N/N=C/c1ccc(N(CCCl)CCCl)cc1` (stereo not given) was tested. Which growth did it give?
**A.** Its growth is 29.8%.

**Q.** Which growth does the source give for `S=P(NC1CCCCC1)(N1CC1)N1CC1` here?
**A.** Its growth is 99.1%.

**Q.** With `C[C@]12CC[C@H](OC3OC(O)C(O)C(O)C3O)C=C1CCC1C2CC[C@]2(C)[C@@H](c3ccc(=O)oc3)CC[C@]12O` (stereo not given in full) as the compound, how does the growth read?
**A.** Its growth is -39.3% (active).

**Q.** Which growth does the source give for `O=C1NC(=O)C(=Cc2cn(Cc3ccccc3)c3ccccc23)C(=O)N1` here?
**A.** Its growth is 132%.

**Q.** `CC(/C=N/N=C(N)N)=N/N=C(N)N` was tested. Which growth did it give?
**A.** The growth was 101%.

**Q.** With `C[C@]12C[C@H](O)[C@H]3[C@@H](CCC4=CC(=O)CC[C@@]43C)[C@@H]1CC[C@@H]2O` as the compound, how does the growth read?
**A.** The growth was 103%.

**Q.** With `CC1(C)CC2(CC(C)(C)c3cc(O)c(O)cc32)c2cc(O)c(O)cc21` as the compound, how does the growth read?
**A.** Its growth is 71.6%.

**Q.** Which growth does the source give for `COc1ccc(C2=NN(c3ccccc3)C(c3sc(N(CCCl)CCCl)nc3Cl)C2)cc1` (stereo not given) here?
**A.** Its growth is 67.5%.

**Q.** How did the growth turn out when `C[CH2][Pb]([CH2]C)([CH2]C)[O]C(=O)COc1ccccc1` was run?
**A.** Its growth is -27.2% (active).

**Q.** For `CNC(=O)O/N=C(/C)c1ccc(Cl)cc1`, which growth is on record?
**A.** Its growth is 93.9%.

**Q.** With `O=[N+]([O-])c1ccc(/C=C/C=C/c2ccc(S(=O)(=O)F)cc2)c(Cl)c1` as the compound, how does the growth read?
**A.** The growth was 84.1%.

**Q.** `COC(=O)C(=[N+]=[N-])C(=O)OC` was tested. Which growth did it give?
**A.** The growth was 105%.

**Q.** Which growth does the source give for `CC(=O)[O][Hg][CH2]C1(C)COC(C)([CH2][Hg][O]C(C)=O)CO1` (stereo not given) here?
**A.** The growth was -19.9% (active).

**Q.** Which growth does the source give for `CC(=O)O[C@@H]1C2=C(C)C3(CC3)[C@@](C)(O)C(=O)C2=C[C@@]1(C)CO` here?
**A.** The growth was 5.2% (active).

**Q.** Which growth does the source give for `COc1ccc(/C=C(/C(=O)N2CCCC2)c2cc(OC)c(OC)c(OC)c2)cc1N` here?
**A.** Its growth is 34.4%.

**Q.** How did the growth turn out when `C#CC1(O)CCC2(C)C(CCC3C4CCC(=O)C4(C)CCC32)C1` (stereo not given) was run?
**A.** Its growth is 97.3%.

**Q.** Which growth does the source give for `O=C(CC1(O)C(=O)Nc2ccc(F)cc21)c1ccc(C(=O)NCC2CCC3(CC2)OOC2(CCCCC2)OO3)cc1` (stereo not given) here?
**A.** Its growth is 22.5%.

**Q.** `N#Cc1ncc(/N=C/c2ccc(N(CCCl)CCCl)cc2)s1` was tested. Which growth did it give?
**A.** Its growth is 42.7%.

**Q.** Which growth does the source give for `COc1cc2c(cc1OC)CN(C)C(C)C2` (stereo not given) here?
**A.** The growth was 113%.

**Q.** `CC(=O)Nc1ccc(Cc2ccc(NC(C)=O)cc2)cc1` was tested. Which growth did it give?
**A.** The growth was 76.3%.

**Q.** With `O=C(O)C1[O][Sb][O]C1C(=O)O` (stereo not given) as the compound, how does the growth read?
**A.** The growth was 94.6%.
